Test results from the supplement of paper PMC13380429.

System: Vero E6 infected with SARS-CoV-2
Assay: inhibition of SARS-CoV-2 cytopathic effect; higher = more antiviral protection, active = above 15
Conditions: 48 h

Measured: inhibition of SARS-CoV-2 cytopathic effect

C[C@@H]1COC(Nc2ccc3ncnc(Nc4ccc(OCc5nccs5)c(Cl)c4)c3c2)=N1
inactive: 1 nM 2.68% | 8.33 nM 1.86% | 100 nM -0.65% | 833.33 nM -3.55% | 10000 nM -4.19%

O=[N+]([O-])c1nccn1CC(O)CN1CCCCC1 (stereo not given) [pimonidazole]
inactive: 1 nM 0.08% | 8.33 nM 0.87% | 100 nM 1.45% | 833.33 nM 2.08% | 10000 nM -0.59%

O[C@H]1CC[C@H](Nc2nc(-c3ccccc3)nc3[nH]ccc23)CC1
inactive: 1 nM -1.91% | 8.33 nM -3.12% | 100 nM -4.27% | 833.33 nM -1.49% | 10000 nM -0.8%

COc1ccc2cccc(CCNC(C)=O)c2c1 [agomelatine]
inactive: 1 nM -0.83% | 8.33 nM 0.82% | 100 nM -2.18% | 833.33 nM -1.63% | 10000 nM 0.7%

Nc1cccc2c1C(=O)N(C1CCC(=O)NC1=O)C2=O (stereo not given) [pomalidomide]
inactive: 1 nM 1.4% | 8.33 nM -0.68% | 100 nM 2.15% | 833.33 nM 0.83% | 10000 nM 2.41%

Oc1ccc(-c2nc3cc(O)cc(Br)c3o2)cc1
inactive: 1 nM 0.68% | 8.33 nM 1.49% | 100 nM 2.09% | 833.33 nM 4.89% | 10000 nM 2.95%

CCN(CC)CCCC(C)Nc1c2ccc(Cl)cc2nc2ccc(OC)cc12 (stereo not given) [mepacrine]
inactive: 1 nM 3.59% | 8.33 nM 0.39% | 100 nM 5.65% | 833.33 nM 5.16% | 10000 nM -17.4%
